Screens as filed in PubChem.
MCF10A rereplic – A quantitative high throughput screen for small molecules that induce DNA re-replication in MCF 10a normal breast cells. MCF 10A DNA re-replication, Hoechst nuclear intensity, 48 h. Potency, µM (titrated, usually from 46.1 µM), actives largely listed as activators. actives 2.9% (n = 350,000); also: nearly all actives have a fitted effect of over 50% in size
Chronic BCR inh – qHTS Assay to Find Inhibitors of Chronic Active B-Cell Receptor Signaling; Potency, µM (titrated, usually from 46.1 µM), hits mostly inhibitors; actives 0.05% (n = 340,000); AID 493014, 2011; ABC-DLBCL IkBa-CBG/CBR reporter, luminescence ratio, 4 h; active = well fitted inhibition curve with a large enough effect in the signal ratio, with a control signal flat, not every such curve was filed as active; inconclusive = small, poorly fitted or top-dose-only effect, or effect the other way, or a change in a side signal; the % refers to the signal ratio
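TMD8 ABC-DLBCL cells carrying doxycycline-inducible green luciferase fused to IkappaBalpha plus unfused red luciferase were exposed to compounds (up to 46 uM) for 4 hrs at 37C. Activity came from the overlap-corrected green/red luminescence ratio.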
IL1B secr inh – qHTS for Inhibitors of Inflammasome Signaling: IL-1-beta AlphaLISA Primary Screen; THP-1 LPS/ATP IL-1B secretion, AlphaLISA, 16 h; hits give low values; activity change, % at 57.5 µM; actives 4.7% (n = 360,000); AID 743279, 2014; in the data active = activity change below about -50%; inconclusive = mostly about -30% to -49%
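THP-1 cells pretreated 1 hr with compounds (up to 57.5 uM final), then stimulated with LPS (250 ng/mL final) plus ATP (1.25 mM final); secreted IL-1B measured by AlphaLISA after 16 hr, decreased signal indicating inhibition.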
TDP1 cell CPT – qHTS for Inhibitors of human tyrosyl-DNA phosphodiesterase 1 (TDP1): qHTS in cells in presence of CPT; chicken DT40 Tdp1-/-;hTDP1 cells + 20 nM CPT, ATP luminescence, 48 h; actives 12% (n = 420,000); AID 686979, 2013; Potency, µM (titrated, usually from 46.2 µM), usual class: inhibitors; also: nearly all actives have a fitted effect of over 55% in size
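Chicken DT40 Tdp1-/- cells stably complemented with human TDP1 were seeded at 400 cells/well in medium containing 20 nM camptothecin, exposed to pin-transferred compounds, and grown at 37 °C for at least 48 hr. Viability was read as ATP luminescence.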
DT40 TDP1 no CPT – qHTS for Inhibitors of human tyrosyl-DNA phosphodiesterase 1 (TDP1): qHTS in cells in absence of CPT | actives 15% (n = 420,000) | DT40 Tdp1-/- hTDP1 cells, no CPT, ATP luminescence, 48 h | Potency, µM (highest dose often 46.2 µM), actives largely listed as inhibitors; also: nearly all actives have a fitted effect of over 55% in size
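Luminescent ATP content (CellTiter-Glo) served as the growth readout. Knockout chicken DT40 cells expressing human TDP1 were exposed to compounds without camptothecin for a minimum 48 hr at 37 °C.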
SW480 rerep – A quantitative high throughput screen for small molecules that induce DNA re-replication in SW480 colon adenocarcinoma cells | Potency, µM (doses to about 46.1 µM), usual class: activators | AID 624297, 2012 | actives 1.8% (n = 340,000) | SW480 DNA re-replication, Hoechst DNA content imaging, 48 h; also: nearly all actives have a fitted effect of over 55% in size
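SW480 cells exposed to compounds for 48 hr at 37 C, 5% CO2, then Hoechst-stained 40 min. Nuclear DNA content imaged by fluorescence scanning (405 nm excitation, 500-530 nm emission); re-replication scored as increased high-intensity nuclei.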
A number is an active result; . = inactive; ? = inconclusive; / = not tested or not shown. Only some compounds are listed: those with a hit (about 19% of all), similar ones and a draw of the others. Unless noted, calls follow the shape of the dose curve; as a rule, active = well fitted curve in the direction sought with a large enough effect; inconclusive = small, poorly fitted or top-dose-only effect, or another doubt; inactive = no such curve, though single readings can be large; an effect the other way counts as inactive or inconclusive.

SMILES | MCF10A rereplic | Chronic BCR inh | IL1B secr inh | TDP1 cell CPT | DT40 TDP1 no CPT | SW480 rerep
COC(=O)c1c(-c2c(Cl)cccc2Cl)noc1NC(=O)NN1CCOCC1 | . | ? | . | . | . | .
Cc1ccc(C(=O)N2CCN(c3ccc([N+](=O)[O-])c(N4CCOCC4)c3)CC2)cc1 | . | . | . | 29.1µM | ? | .
Cc1ccc(C(=O)Nc2nc(=O)n(C(=O)CC(C)C)s2)cc1 | . | . | . | . | . | .
Nc1ncnc2c1ncn2[C@@H]1O[C@H](C(=O)N(CCC2=CCCCC2)CC2CC2)[C@@H](O)[C@H]1O | / | / | . | ? | 16µM | /
COc1ccc(-c2cc(-c3nc4ccccn4c3NCc3ccccc3)ccc2OC)cc1 | 5.8µM | ? | -56 | ? | ? | 16µM
CCCC(=O)N1CCN(c2ccc(NC(=S)NC(=O)c3cccc(C)c3)cc2)CC1 | . | . | -64.8 | ? | 23.1µM | .
COc1ccc(C(=O)N/N=C/c2c[nH]c3ccccc23)cc1 | . | . | . | . | . | ?
O=C(CC(=O)c1cccs1)c1ccncc1 | . | / | . | 20.6µM | 29.1µM | .
O=[N+]([O-])c1cc(Oc2cccnc2)cc([N+](=O)[O-])c1 | . | ? | . | ? | . | .
Cc1ccc([C@H]2C[C@@H](O)[C@H](n3cc(C4CC4)nn3)CN2C(=O)c2cccs2)cc1 | / | / | . | ? | 20.6µM | /
COc1ccc(-c2csc(=Nc3c(C)n(C)n(-c4ccccc4)c3=O)n2C(C)(C)C)cc1 | . | . | . | . | . | .
CCOC(=O)Cn1c(C)cc(COC)c(C#N)c1=O | . | . | . | . | 5.2µM | .
O=C(N/N=C(\CC(=O)c1cccs1)C(F)(F)F)c1cccnc1 | . | ? | . | ? | 23.1µM | .
Fc1cccc(Nc2nc(-c3ccncc3)nc3ccccc23)c1 | ? | . | . | / | / | ?
COc1ccc(C(C)=O)c(OC(=O)c2ccc(OC)c(OC)c2)c1 | . | ? | . | . | . | .
O=C1CN(C(=O)COC(=O)c2ccc(Br)o2)c2ccccc2N1 | . | . | . | . | . | .
CCOc1ccccc1C(=O)N1CCN(c2cccc(Cl)c2)CC1 | ? | ? | . | 0.037µM | 0.16µM | 0.41µM
C=Cc1ccc(CSc2nc(-c3ccccc3C)nc3c2Cc2c(CO)cnc(C)c2O3)cc1 | / | / | / | ? | 21µM | /
O=C(COC(=O)CNC(=O)c1ccc(Cl)cc1Cl)NNC(=O)c1ccccc1F | . | . | . | . | . | .
O=C1NC(c2ccccc2)=C(c2ccc3ccccc3n2)C(c2ccccc2)N1 (configuration not stated) | . | ? | . | ? | 25.9µM | ?
COc1cccc(-n2c(SCC(=O)N3CCc4ccccc43)nc3c([nH]c4ccccc43)c2=O)c1 | / | / | / | 7.31µM | 10.3µM | /
Cc1ccc(OCCC(=O)OCC(=O)Nc2c(C)nn(-c3ccccc3)c2C)cc1 | . | . | . | . | . | ?
CC(O)(c1ccc(F)c(F)c1)c1nc(-c2cccc3cccnc23)cs1 (configuration not stated) | / | / | . | ? | . | /
Cc1ccccc1NC(=O)CN(c1ccc(Cl)cc1Cl)S(=O)(=O)c1ccccc1 | / | / | / | 18.4µM | ? | /
COc1ccccc1N(C(=O)c1snc(C(N)=O)c1N)C(C(=O)NCc1ccccc1)c1ccc(O)cc1 (configuration not stated) | ? | . | -72 | . | . | .
SMILES | MCF10A rereplic | Chronic BCR inh | IL1B secr inh | TDP1 cell CPT | DT40 TDP1 no CPT | SW480 rerep
N#Cc1c(N)nc2c(c1-c1ccc(F)cc1)c(=O)nc1sccn12 | . | . | . | . | 2.6µM | .
CC(C)Oc1cccc(C(=O)C2CCCN(C(=O)c3cc(C4CC4)[nH]n3)C2)c1 (configuration not stated) | . | . | . | . | ? | .
COc1cc(OC)cc(C(=O)NCC(=O)Nc2ccc(OC)c(Cl)c2)c1 | . | . | . | . | . | .
COc1ccc(-c2cc3ccccc3n2CC(O)CN2CCC(C)CC2)cc1 (configuration not stated) | . | . | ? | ? | 23µM | .
COc1ccc(C2C(=O)N(C3CCC(C)CC3)CC(=O)N2CCC2=CCCCC2)cc1OC (configuration not stated) | / | . | / | 23µM | 23µM | /
O=C(N/N=C/c1cccnc1)c1ccccc1Br | . | ? | . | . | . | .
CC(=O)N1CCN(c2ncnc3ccccc23)CC1 | . | . | . | . | . | .
C[C@@H](C(=O)NCc1ccc(S(C)(=O)=O)cc1)[C@H]1C[C@]1(C)[C@H](NC(=O)OCc1ccccc1)c1ccccc1 | . | . | . | ? | ? | ?
CN(C)c1ccc(N=Cc2cccc3ccccc23)cc1 | / | / | / | 4.47µM | 3.98µM | /
COc1ccc(CN2CCC(C(=O)Nc3ccc(Oc4ccccc4)nc3)CC2)cc1F | ? | . | . | 20.6µM | 18.4µM | .
c1ccc(CC[n+]2ccncc2)cc1 | / | / | / | . | . | /
CNC(=S)N(CCc1c(C)[nH]c2ccc(F)cc12)Cc1cccnc1 | . | . | . | . | . | .
C/C(=N\NC(=S)NCc1ccccc1)c1ccc(C)o1 | ? | . | . | ? | 5.17µM | .
